GSIS activator – GLuc luminescence reporter in INS-1E cells, primary screen for activators of glucose-dependent secretion of insulin; activation, % at 16.6 µM; 370,000 tested, 0.61% active; INS-1E GLuc reporter insulin secretion, 2-3 h;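 active = lowest replicate activation of at least 40%, so every replicate reaches that level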
Env fusion inh – inhibitors of HIV-1 Env-driven cell-cell fusion, primary screen, HeLa-JRFL effector, CEM21 target cells, luciferase; inhibition, % at 12.3 µM; 360,000 tested, 1.1% active; AID 651610, 2012;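 active = mean replicate inhibition score of at least 50 and every replicate individually at or above 50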
F508del corr – F508del CFTR correction, initial screen, CFBE line, single point. activity (quench increase), % at 7.58 µM. CFBE cells, YFP halide quenching; stimulated with forskolin plus potentiator P3; % fluorescence drop versus neutral controls. 350,000 tested, 0.36% active;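 active = mean added fluorescence quench of at least 8% versus neutral control, with both replicates also reaching 8%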;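 note: cells transiently co-express mutant CFTR-F508del with the halide-sensitive YFP; corrector assay measuring rescue of mutant channel to the surface after 24 h compound exposure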
Wnt act – Wnt/beta-catenin pathway activators, primary screen, cell-based, plate reader, single point | Wnt/beta-catenin reporter cell assay, activator | activation, % at 9.35 µM | 300,000 tested, 1.2% active | AID 743398, 2014; in the data active = activation above about 30%, passing the limit was not always enough
MITF TRPM1 HTS – activators of MITF-driven TRPM1 promoter reporter, primary screen, cell-based, SK-MEL-5, luciferase, single point | SK-MEL-5 TRPM1-promoter luciferase, 24 h; % of positive control, neutral wells = 0 | activation, % at 12.5 µM | 300,000 tested, 0.75% active;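 active = mean activation of at least 80% with every replicate also reaching 80%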
Numbers stand for hits; ! = not confirmed by another sample; [ ] = dose if it differs, or a comment. Rows were chosen to be rich in hits. Some 2.7% of all compounds tested hit in one or more screens of this group.

Screening CC(C)C(=O)Nc1ccc2c(c1)C(=O)N(C)[C@@H]1CC[C@@H](CC(=O)N[C@@H](C)c3ccccc3)O[C@@H]1CO2 returned GSIS activator inactive, Env fusion inh inactive and F508del corr inactive.
CCCCC(=NCCc1c(C)[nH]c2ccc(OC)cc12)C1=C(O)CC(c2ccccc2)CC1=O (stereo not given) was read as GSIS activator inactive, Env fusion inh inactive, F508del corr 10.9, Wnt act inactive and MITF TRPM1 HTS inactive.
Clc1ccccc1Nc1nc2ccccc2o1 was read as GSIS activator inactive, Env fusion inh inactive, F508del corr inactive, Wnt act 60 and MITF TRPM1 HTS inactive.
Screening O=c1c2sccc2n(Cc2cccc(F)c2)c(=O)n1-c1ccc(F)cc1 returned GSIS activator 46 and MITF TRPM1 HTS inactive.
Screening CC(=O)Nc1ccccc1OCC(=O)c1ccc2c(c1)OCO2 returned Env fusion inh inactive and Wnt act 36.9.
`O=C(CNc1ccccc1OC(F)F)N1CCc2ccccc21` gave GSIS activator inactive, Env fusion inh inactive and MITF TRPM1 HTS 107.6.
Screening CO[C@H]1CN(C)C(=O)c2ccc(NC(=O)C3CC3)cc2OC[C@H](C)N(C(=O)CN(C)C)C[C@H]1C returned GSIS activator inactive and F508del corr inactive.
`O=C(c1ccccc1)c1ccc(OCC(O)CN2CCN(S(=O)(=O)N3CCCCC3)CC2)cc1` (stereo not given) gave Env fusion inh 60 and MITF TRPM1 HTS inactive.
Cc1ccc(S(=O)(=O)N(C)C[C@H]2Oc3ccc(NC(=O)Cn4cnnn4)cc3CC(=O)N([C@H](C)CO)C[C@H]2C)cc1 was read as GSIS activator inactive, Env fusion inh inactive and F508del corr inactive.
Screening O=[N+]([O-])c1cnn(-c2nc(-c3ccccc3)cc(C(F)(F)F)n2)c1 returned GSIS activator inactive, Env fusion inh inactive, F508del corr inactive, Wnt act inactive and MITF TRPM1 HTS inactive.
For Cc1onc(-c2ccccc2Cl)c1C(=O)N1CCN(c2nc3ccccc3s2)CC1 the results were Env fusion inh inactive, Wnt act 44 and MITF TRPM1 HTS inactive.
For Cc1ccc(SCC(=O)NC(C)(C)C)cc1 the results were Env fusion inh inactive and Wnt act 33.
Screening O=C(C[C@@H]1CC[C@@H](NC(=O)Nc2ccc(C(F)(F)F)cc2)[C@H](CO)O1)NCc1cc(F)cc(F)c1 returned GSIS activator inactive, Env fusion inh inactive and F508del corr inactive.
COc1ccc(-c2cn(CC[C@H]3CC[C@@H](NC(=O)Nc4ccc(F)cc4)[C@H](CO)O3)nn2)cc1 was read as GSIS activator inactive and F508del corr inactive.
For OC[C@@H]1[C@@H](c2ccc(/C=C/c3ccccc3)cc2)[C@@H]2CN(Cc3ccncc3)CCCCN12 the results were GSIS activator inactive and F508del corr inactive.
For COc1ccc2nc(N3C(=O)CNC3=S)sc2c1 the results were GSIS activator inactive, Env fusion inh inactive, F508del corr inactive and Wnt act 53.9.
C[C@H](CO)N1C[C@H](C)[C@H](CN(C)C(=O)Cc2ccccn2)Oc2ncc(-c3ccc(F)cc3)cc2C1=O was read as GSIS activator inactive, Env fusion inh inactive and F508del corr inactive.
Screening CC(NCCCOc1cccc2ccccc12)c1ccccc1 (stereo not given) returned GSIS activator inactive, Env fusion inh 74.9, F508del corr inactive and Wnt act inactive.
`O=C(C[C@@H]1C=C[C@H](NC(=O)C2CC2)[C@H](CO)O1)Nc1nccs1` gave GSIS activator inactive, Env fusion inh inactive and F508del corr inactive.
`CNC[C@H]1Oc2cc(C#CC3(O)CCCC3)ccc2S(=O)(=O)N([C@H](C)CO)C[C@H]1C` gave GSIS activator inactive and F508del corr inactive.
Screening CC(C)(C(=O)N1CCC1(C)C(=O)NS(=O)(=O)c1cccc(Cl)c1)c1ccccc1 (stereo not given) returned GSIS activator 41, Env fusion inh inactive, F508del corr inactive and Wnt act inactive.
Cc1cc(C)cc(NC(=O)Nc2ccc3c(c2)C(=O)N(C)[C@H]2CC[C@@H](CC(=O)O)O[C@H]2CO3)c1 was read as GSIS activator inactive, Env fusion inh inactive and F508del corr inactive.
COCC(=O)N(C)C[C@H]1Oc2cc(-c3cccnc3)ccc2S(=O)(=O)N([C@H](C)CO)C[C@@H]1C was read as GSIS activator inactive, Env fusion inh inactive and F508del corr inactive.
Screening CCCn1c2ccccc2c2nnc(SCCN3CCOCC3)nc21 returned Env fusion inh inactive, Wnt act inactive and MITF TRPM1 HTS inactive.
`Cc1ccc(NC(=O)c2cccs2)cc1NC(=O)c1ccccc1Cl` gave GSIS activator 167, Env fusion inh inactive, F508del corr inactive, Wnt act inactive and MITF TRPM1 HTS inactive.
O=C(COc1ccc(F)cc1Br)N1CCc2ccccc21 was read as Env fusion inh inactive, Wnt act 72.3 and MITF TRPM1 HTS inactive.
`O=C(c1ccc(F)cc1)c1ccc(N2CCCCC2)cc1` gave GSIS activator inactive, Env fusion inh inactive, F508del corr inactive, Wnt act 40 and MITF TRPM1 HTS 103.
`Cc1cc(C)c2[nH]c(O)c(N=NC(=S)NCC3CCCO3)c2c1` (stereo not given) gave GSIS activator 69, Env fusion inh inactive, Wnt act inactive and MITF TRPM1 HTS inactive.
`COc1ccccc1CN1CC[C@H]2[C@H](CO)Nc3ccc(C#Cc4ccccc4)cc3[C@H]21` gave GSIS activator inactive and F508del corr inactive.
For C[C@@H]1CN([C@H](C)CO)C(=O)c2cc(NS(=O)(=O)c3ccccc3)ccc2O[C@@H](C)CCCCO[C@@H]1CN(C)Cc1ccc(Cl)c(Cl)c1 the results were GSIS activator inactive, Env fusion inh 69![16.7 µM], F508del corr inactive and Wnt act inactive.
For CC(C)(C)c1nc(C(C)(C)C)c(Br)c(=O)[nH]1 the results were GSIS activator inactive, Env fusion inh 72, F508del corr inactive, Wnt act inactive and MITF TRPM1 HTS inactive.
For Cc1cc(C)nc(N2CCCC(C(=O)NCc3ccc4c(c3)OCO4)C2)n1 (stereo not given) the results were GSIS activator inactive, Env fusion inh inactive, F508del corr inactive, Wnt act inactive and MITF TRPM1 HTS inactive.
For CCOC(=O)CC(=O)Nc1ccc(C(=O)OCC)cc1 the results were MITF TRPM1 HTS inactive.
Screening CCCN1C(=O)C(O)(C/C(C)=N/O)c2ccccc21 (stereo not given) returned GSIS activator 50 and MITF TRPM1 HTS inactive.

Source: PubChem BioAssay (Broad Institute)
